Results as given in PubChem BioAssay.
Calls of active or inactive are those of the source.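 The calls were made as follows, unless noted: active = fluorescence slope after compound addition differing from the mean of all screened samples at 99.7% confidence, in either direction; inactive = the rest.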

Columns and labels:
[1] = inhibitors of TNFa-induced NFkB p65 translocation, primary screen, imaging, HUVEC, MLSMR starter and 10KST1 sets (AID 438;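 active = inhibition above 20% together with a positive visual image hit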;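 also: compound added about 3h40 before a 20 min TNFalpha stimulation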;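 as to inhibition: signal is the nuclear over cytoplasmic p65 intensity ratio per well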); details: HUVEC TNFa-induced p65 nuclear translocation; cell count: measured here: nuclei count (cytotoxicity indicator), at 2.08 µM; inhibition: at 2 µM, stronger effect = higher value, 0% TNFa-plus-vehicle, 100% no-TNFa wells
[2] = inhibitors of mutant huntingtin aggregation, primary screen, imaging, exon1htt(103Q)mCFP cells, high-content imaging (AID 483;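 active = visual image review flags a hit and inhibition of aggregation exceeds 20%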;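 also: compound exposure lasted 3 days before fixation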;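 as to nuclei count: percent of the per-plate median nuclei count of sample wells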); details: exon1htt(103Q)mCFP cell line, aggregate imaging, at 2 µM; inhibition of aggregation: stronger effect = higher value; nuclei count: measured here: cell count, toxicity
[3] = inhibitors of E-selectin induction by TNFa, primary screen, imaging, HUVEC, immunofluorescence, MLSMR starter and 10KST1 sets (AID 487;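 active = visually confirmed hit in the image check and inhibition above 20%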;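 as to inhibition: signal is fraction of cell area covered by stained E-selectin grains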;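 as to nuclei count: 100% = median nuclei count of all wells on the same plate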); details: HUVEC TNFalpha-induced E-selectin immunofluorescence imaging, at 2 µM; inhibition: stronger effect = higher value; nuclei count: measured here: cell number, toxicity
[4] = target: Voltage-gated potassium channel subunit beta-2 (Rattus norvegicus) (UniProt P62483); experiment: KvBeta enzyme negative modulators, primary screen, biochemical, NADPH fluorescence (AID 622;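 active = fluorescence slope higher than the sample average by over 3 SD, cut at about -0.22 in these data, passing the limit was not always enough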;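 also: slope of raw intensity against log time taken from 70 to 1610 s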); details: recombinant KvBeta, 4-cyanobenzaldehyde reduction, at 10 µM, stronger effect = higher value
Voltage-gated potassium channel subunit beta-2 (Rattus norvegicus), sequence (P62483 whole entry, looked up): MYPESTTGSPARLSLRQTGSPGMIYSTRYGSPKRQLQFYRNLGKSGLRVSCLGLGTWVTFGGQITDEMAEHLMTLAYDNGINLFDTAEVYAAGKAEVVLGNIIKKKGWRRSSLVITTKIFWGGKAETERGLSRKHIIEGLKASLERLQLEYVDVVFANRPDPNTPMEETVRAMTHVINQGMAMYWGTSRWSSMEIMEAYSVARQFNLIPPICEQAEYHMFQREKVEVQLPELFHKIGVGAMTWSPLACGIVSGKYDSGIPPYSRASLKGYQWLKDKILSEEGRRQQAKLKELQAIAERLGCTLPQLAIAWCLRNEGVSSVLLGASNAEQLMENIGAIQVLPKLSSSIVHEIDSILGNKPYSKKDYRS

[5] = target: Voltage-gated potassium channel subunit beta-2 (Rattus norvegicus) (UniProt P62483); experiment: KvBeta positive modulators, primary screen, biochemical, NADPH fluorescence (AID 623;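 active = NADPH fluorescence slope more negative than the mean of all samples by about 3 SD, 99.7% confidence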;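 also: fluorescence intensity change per second fitted from 20 to 320 s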); details: Recombinant KvBeta, NADPH fluorescence decrease slope, 10 min; at 10 µM; stronger effect = lower value
[6] = target: Alpha-2C adrenergic receptor (Homo sapiens) (UniProt P18825); experiment: modulators of alpha2C/GIRK thallium flux, primary screen, cell-based, HEK293 alpha2C/GIRK1/2 (AID 624); details: thallium flux BTC fluorescence, at 10 µM, actives lie on both sides;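 also: slope of fluorescence ratio to pre-addition baseline per second over 15 to 24 s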
Alpha-2C adrenergic receptor (Homo sapiens), sequence (P18825 whole entry, looked up): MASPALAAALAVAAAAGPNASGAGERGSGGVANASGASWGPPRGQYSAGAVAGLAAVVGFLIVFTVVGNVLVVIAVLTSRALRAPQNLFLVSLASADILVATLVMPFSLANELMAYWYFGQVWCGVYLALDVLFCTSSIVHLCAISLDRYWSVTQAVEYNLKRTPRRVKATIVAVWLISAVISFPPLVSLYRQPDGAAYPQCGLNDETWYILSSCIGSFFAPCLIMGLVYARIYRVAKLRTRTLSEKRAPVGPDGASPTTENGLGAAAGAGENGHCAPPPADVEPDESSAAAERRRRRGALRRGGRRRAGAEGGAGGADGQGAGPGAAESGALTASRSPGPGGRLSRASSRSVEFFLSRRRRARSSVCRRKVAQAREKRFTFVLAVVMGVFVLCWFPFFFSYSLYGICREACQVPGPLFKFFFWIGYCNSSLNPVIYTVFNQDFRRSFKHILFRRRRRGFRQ

[7] = inhibitors of Sendai virus-induced IRF3 signaling, primary screen, TLR/RLR signaling modifier project, cell-based, Sendai virus stimulus, luciferase, 10K MLSCN set (AID 602276;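 active = inhibition at or above 50% at 10 µM; inactive = inhibition below 50%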;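 also: firefly luciferase from ISG56 promoter only with Renilla not read in this screen; 0% = Sendai virus plus DMSO and 100% = medium plus DMSO without virus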); details: HEK293 RL24 IRF3 luciferase reporter, at 10 µM, stronger effect = higher value
[8] = inhibitors of poly I:C-induced TLR3 signaling, primary screen, cell-based, poly I:C stimulus, luciferase, 10K MLSCN set (AID 602277;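 active = inhibition of the reporter signal at or above 50%; inactive = inhibition below 50%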); details: HEK293-TLR3 RL24 IRF3 luciferase reporter, at 10 µM, stronger effect = higher value

SMILES	cell count [1]	inhibition [1]	inhibition of aggregation [2]	nuclei count [2]	inhibition [3]	nuclei count [3]	fluorescence slope [4]	NADPH fluorescence slope [5]	slope [6]	inhibition [7]	inhibition [8]
CCN(CCNC(=O)CS(=O)(=O)Cc1nc(-c2cccc(OC)c2)oc1C)c1ccccc1	644	-27.6% (inactive)	-16.4% (inactive)	121%	-37.8% (inactive)	107%	-0.53 (inactive)	-4e-05 (inactive)	0.00529 (inactive)	13.7% (inactive)	20.1% (inactive)
C=CCn1c(=O)c(C(=O)Nc2ccccc2C(=O)OCC)c(O)c2ccccc21	495	-5.5% (inactive)	-15.6% (inactive)	120%	-23.1% (inactive)	122%	-0.422 (inactive)	-4.7e-05 (inactive)	0.00716 (inactive)	16.9% (inactive)	14.7% (inactive)
COCCN(CCOC)S(=O)(=O)c1ccc(C(=O)Nc2nnc(C3CC3)o2)cc1	390	-0.2% (inactive)	0% (inactive)	102%	44.1% (inactive)	100%	-0.484 (inactive)	-3.8e-05 (inactive)	0.00677 (inactive)	16.9% (inactive)	24.5% (inactive)
CC(CCc1ccccc1)NC(=O)CSc1nc(N)cc(N)n1 (stereo not drawn)	253	-6% (inactive)	-23.7% (inactive)	10.8%	-41.5% (inactive)	99.2%	-0.483 (inactive)	-4.4e-05 (inactive)	0.00545 (inactive)	8.76% (inactive)	10.6% (inactive)
N/C(=N/O)c1nc(N2CCCCC2)nc(N2CCCCC2)n1	640	-16.2% (inactive)	-135% (inactive)	53.7%	-50.5% (inactive)	81.9%	-0.498 (inactive)	8.9e-06 (inactive)	0.00632 (inactive)	8.03% (inactive)	24.6% (inactive)
COc1ccc(Cn2nnnc2C(c2cc3cc(C)cc(C)c3[nH]c2=O)N2CCOCC2)cc1 (stereo not drawn)	762	-12.9% (inactive)	33.9% (inactive)	113%	-9.5% (inactive)	108%	-0.51 (inactive)	-6.8e-05 (inactive)	0.00452 (inactive)	13.8% (inactive)	24.9% (inactive)
Cc1cc(C)cc(N2C(=O)CC(N3CCOCC3)C2=O)c1 (stereo not drawn)	459	3% (inactive)	-4.9% (inactive)	105%	38.6% (inactive)	98.8%	-0.355 (inactive)	3e-05 (inactive)	0.00693 (inactive)	13.8% (inactive)	32.5% (inactive)
c1ccc2c(c1)CNc1ccccc1C2	526	-11.2% (inactive)	30.2% (inactive)	83.2%	-30% (inactive)	86.7%	-0.517 (inactive)	2.1e-06 (inactive)	0.00468 (inactive)	7.99% (inactive)	10.2% (inactive)
COc1cccc(-c2nc(CS(=O)(=O)CC(=O)NCc3ccc(Cl)cc3)c(C)o2)c1	840	-2.3% (inactive)	-4.4% (inactive)	122%	-41.4% (inactive)	118%	-0.554 (inactive)	1.6e-06 (inactive)	0.00669 (inactive)	-3.28% (inactive)	18% (inactive)
O=C(CSc1nnc(-c2ccncc2)n1-c1ccc(F)cc1)NC(=O)NCc1ccco1	537	-13.7% (inactive)	-9.8% (inactive)	100%	-65.7% (inactive)	149%	-0.46 (inactive)	-0.000317 (inactive)	0.00513 (inactive)	10.1% (inactive)	15.2% (inactive)
CC(=O)N(C)C1(c2nnnn2CCOC(=O)Nc2ccc(Cl)cc2)CCCCC1	498	4.3% (inactive)	5.4% (inactive)	107%	-33.3% (inactive)	105%	-0.398 (inactive)	-3.1e-05 (inactive)	0.00444 (inactive)	1.79% (inactive)	20.6% (inactive)
O=C1CCc2cc(S(=O)(=O)N3CCC(C(=O)NCc4ccccn4)CC3)ccc2N1	599	0% (inactive)	32.3% (inactive)	115%	-26.3% (inactive)	110%	-0.578 (inactive)	1.3e-05 (inactive)	0.00666 (inactive)	13.9% (inactive)	14.7% (inactive)
CN(CC(=O)N1CCCc2c1c(=O)oc1ccc(O)cc21)Cc1ccccc1	418	5.7% (inactive)	-21% (inactive)	97.1%	-85.3% (inactive)	117%	-0.258 (inactive)	-4.5e-05 (inactive)	0.00473 (inactive)	11.5% (inactive)	27.4% (inactive)
